Laboratory results: PMC4336329 (PLoS ONE, 2015)
About 14,000 (4.5%) of roughly 310,000 compounds showed an effect of 50% or more. The effect is printed as a negative number. This is one part of a sample in which strong results are shown more often than they occur.

Target: human ether-à-go-go-related gene (hERG) potassium channel (human, UniProt Q12809)
Assay: primary screen, population patch clamp on CHO cells stably expressing hERG; higher = less effect of the substance
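Note: peak tail current of the secondary pulse compared with the same well before compound.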

Sequence of human ether-à-go-go-related gene (hERG) potassium channel (Q12809 whole entry, looked up): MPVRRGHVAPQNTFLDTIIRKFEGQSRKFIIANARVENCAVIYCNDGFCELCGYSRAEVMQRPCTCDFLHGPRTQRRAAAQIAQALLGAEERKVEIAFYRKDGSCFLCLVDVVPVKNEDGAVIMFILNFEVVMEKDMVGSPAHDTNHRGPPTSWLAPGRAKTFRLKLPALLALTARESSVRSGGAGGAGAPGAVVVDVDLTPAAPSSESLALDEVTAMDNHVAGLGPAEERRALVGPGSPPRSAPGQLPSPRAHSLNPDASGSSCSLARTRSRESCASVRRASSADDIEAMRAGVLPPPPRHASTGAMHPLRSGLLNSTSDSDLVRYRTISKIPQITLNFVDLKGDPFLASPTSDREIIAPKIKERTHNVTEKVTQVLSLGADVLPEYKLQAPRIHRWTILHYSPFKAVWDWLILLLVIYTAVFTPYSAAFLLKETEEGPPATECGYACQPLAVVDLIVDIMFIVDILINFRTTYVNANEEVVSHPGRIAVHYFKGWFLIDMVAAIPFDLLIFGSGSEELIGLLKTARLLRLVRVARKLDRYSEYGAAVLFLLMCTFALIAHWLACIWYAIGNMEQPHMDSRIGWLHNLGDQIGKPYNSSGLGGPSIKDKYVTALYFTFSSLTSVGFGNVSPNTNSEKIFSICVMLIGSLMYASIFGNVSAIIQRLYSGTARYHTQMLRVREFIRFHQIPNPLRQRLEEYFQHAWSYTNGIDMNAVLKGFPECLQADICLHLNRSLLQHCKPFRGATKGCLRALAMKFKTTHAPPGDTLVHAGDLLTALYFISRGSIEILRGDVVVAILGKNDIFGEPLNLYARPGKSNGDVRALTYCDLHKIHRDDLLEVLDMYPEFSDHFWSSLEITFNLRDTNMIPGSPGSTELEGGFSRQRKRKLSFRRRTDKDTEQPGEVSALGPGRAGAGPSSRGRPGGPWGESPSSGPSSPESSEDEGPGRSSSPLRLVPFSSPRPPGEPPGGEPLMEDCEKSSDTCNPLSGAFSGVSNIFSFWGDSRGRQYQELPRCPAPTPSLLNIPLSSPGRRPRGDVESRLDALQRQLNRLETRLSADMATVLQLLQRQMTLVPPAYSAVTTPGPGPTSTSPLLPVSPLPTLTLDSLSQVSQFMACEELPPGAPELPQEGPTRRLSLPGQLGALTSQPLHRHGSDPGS

SMILES	hERG current change (%, negative = inhibition) at 10uM
COc1cc(C(=O)O/N=C(\N)Cc2ccc([N+](=O)[O-])cc2)cc(OC)c1OC	-68.9%
CC1(OC(=O)C2CCCC2)C(=O)C=C2C=C(c3ccsc3)N(C3CC3)C=C2C1=O (stereo not drawn)	16.5%
COc1ccc(OC)c(C2C(C(C)=O)=C(O)C(=O)N2CCN2CCOCC2)c1 (stereo not drawn)	-6.92%
Nc1nc(-c2ccco2)cs1	9.88%
CN(C)c1ccc(NS(=O)(=O)c2ccc(-c3csnn3)cc2)cc1	13.1%
Cc1[nH+]csc1CCOC(=O)c1ccc([N+](=O)[O-])cc1.[Cl-]	-35.4%
CCC(C)NCCCOc1cc(Cl)ccc1Cl.O=C(O)C(=O)O (stereo not drawn)	-42.3%
FC(F)(F)c1cccc(Nc2cc(-c3ccccc3)nc3ncnn23)c1	13.5%
O=C(CN1CCN(S(=O)(=O)N2CCCCC2)CC1)Nc1ccc(Cl)c(Cl)c1	-28.2%
Cn1cc(CN2CCCC(C(=O)c3ccc(-c4ccccc4)c(F)c3)C2)cn1 (stereo not drawn)	-55.4%
CC(C)CCNC(=O)c1cc(-c2cccs2)nc2ccccc12	5.1%
CCCc1cc(=O)[nH]c(SCC(=O)Nc2nonc2C)n1	4.4%
O=C(c1cccs1)N1CCCN(c2ncnc3scc(-c4ccccc4)c23)CC1	-60.7%
O=C(CSc1nc2ccccc2nc1SCC(=O)N1CCOCC1)N1CCOCC1	-5.85%
CC1CCC/C(=N\NC(=S)Nc2ccccc2)C1 (stereo not drawn)	7.36%
C=CCN(CC=C)C(=O)C1CCN(S(=O)(=O)c2ccc(N3CCCC3=O)cc2)CC1	5.01%
Cc1ccc(S(=O)(=O)N(C)C)cc1NC(=S)NCCc1ccccn1	24.2%
N#Cc1ccc(S(=O)(=O)N2CCCN(c3ccc(C(F)(F)F)cn3)CC2)cc1	-73.9%
O=C(NCCN1C(=O)S/C(=C/c2ccccc2)C1=O)C1CCCN1C(=O)c1cccs1 (stereo not drawn)	-26.9%
O=C(O)Cc1ccc(NC(=O)C2CC=CCC2C(=O)O)cc1 (stereo not drawn)	23.7%
CN(C)S(=O)(=O)N1CCN(CC(=O)Nc2cc(Cl)ccc2Cl)CC1	-50.8%
Cc1ccc2c(c1)c1nnc(SCC(=O)Nc3cccc(Cl)c3C)nc1n2CC(=O)O	19.6%
CCCCCc1ccc(S(=O)(=O)Nc2cc(C)ccn2)cc1	8.41%
COc1ccccc1NC(=O)C1CCN(C(=O)C2CC(=O)N(c3ccc(C)cc3)C2)CC1 (stereo not drawn)	-9.15%
